We go through 64 molecules from PubChem BioAssay AID588342 (National Center for Advancing Translational Sciences (NCATS), 2011).

The campaign covered roughly 360,000 compounds. About 25,000 (6.9%) were called active. Entries that show only a call come without a potency. Not shown: some 9% with an inconclusive outcome. The call rests on the fitted dose curve; in most records, active means well fitted inhibition curve with a large enough effect; inconclusive means small, poorly fitted or top-dose-only effect; inactive means flat fitted curve, though single readings scatter. This excerpt belongs to a sample that is enriched for actives.

Chain of Luciferin 4-monooxygenase (Photinus pyralis) (P08659 whole entry, looked up): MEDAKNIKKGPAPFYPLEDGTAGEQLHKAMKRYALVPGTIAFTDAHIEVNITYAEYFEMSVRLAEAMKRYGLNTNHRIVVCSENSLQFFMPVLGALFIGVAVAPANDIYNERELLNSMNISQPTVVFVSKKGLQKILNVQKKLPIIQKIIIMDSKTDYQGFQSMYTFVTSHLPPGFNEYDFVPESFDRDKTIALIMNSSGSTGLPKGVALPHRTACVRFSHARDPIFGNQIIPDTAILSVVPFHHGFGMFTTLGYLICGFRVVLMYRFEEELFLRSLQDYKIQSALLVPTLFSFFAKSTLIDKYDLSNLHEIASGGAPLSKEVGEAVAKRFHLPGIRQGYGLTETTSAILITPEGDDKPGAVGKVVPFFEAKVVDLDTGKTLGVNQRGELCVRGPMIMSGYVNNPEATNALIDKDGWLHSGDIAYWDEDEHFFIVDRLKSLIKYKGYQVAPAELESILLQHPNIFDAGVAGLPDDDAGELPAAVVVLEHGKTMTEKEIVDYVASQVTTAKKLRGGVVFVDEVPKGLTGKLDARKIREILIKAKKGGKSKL

In this experiment the target is Luciferin 4-monooxygenase (Photinus pyralis) (UniProt P08659). Briefly: qHTS profiling assay for firefly luciferase inhibitor/activator using purifed enzyme and Km concentrations of substrates (counterscreen for miR-21 project). Further: nearly all actives have a fitted effect of over 55% in size. The note with it: purified FLuc, luminescence inhibition; series mostly up to 57.5 µM. From the text:
MLPCN Grant: 1 R21 NS059478-01 (miR-21 grant) Assay Provider: NCGC NCGC Assay Overview: Firefly (Photinus pyralis) luciferase is one of the most commonly used transcriptional reporters for a number of reasons. It is considered one of the more dynamically responsive reporters -that is, responsive to changes in reporter transcription - as it requires no post-translational modifications and is enzymatically active directly after protein synthesis (Wood, 1998). Additionally, the half-life of the luciferase protein is short relative to other reporter-gene products (Wood, 1995). Whereas reporters with long half-lives potentially allow for increased signal due to accumulation of reporter-gene product, once accumulated in the cell, dynamic changes in reporter-gene expression may be difficult to detect(Fan and Wood, 2007; Almond et al., 2004). It has been shown that wild-type P. pyralis luciferase has a half-life of approximately […] hours in mammalian cells (Thompson et al., 1991). Firefly luciferase reporter-gene assays are also generally considered one of the most sensitive assay types (Wood, 1995; Wood, 1998). Although light produced in a bioluminescence reaction is of lower intensity than that produced during fluorescence emission, this is offset by little to no background light inherent to luminescent assays. Thus the luciferase reporter can be expressed at much lower levels than fluorescent proteins while still providing robust signal. # However, it was initially observed, in 1991, by Thompson et al., that compounds that resemble the substrates of firefly luciferase (FLuc) can act as competitive inhibitors of the enzyme, and that these compounds, upon interaction with luciferase in the cell, can actually stabilize the protein and increase its half-life. Accumulated intracellular FLuc protein can be measured as an increase in luminescence signal, upon addition of detection reagents (which contain high concentrations of FLuc substrates) commonly used in high-throughput screening. In cell-based reporter gene assays that use FLuc as the reporter gene to quantitate the potential influence of a given compound against the target biology, this apparent increase in luminescence can mistakenly be interpreted as identification of a compound that is active against the target of interest. This is the case for the miR-21 FLuc reporter gene assay used to identify inhibitors of the miR-21 pathway (PubChem AID 2289) - compounds of interest will inhibit miR-21 biogenesis/expression or activity, and are identified by causing an increase in luminescence, due to increased FLuc translation. However, FLuc inhibitory compounds that stabilize the FLuc protein will give an identical read-out, making it difficult to distinguish compounds that are active against the target from those active against FLuc. Previous profiling work to determine the prevalence of compounds that affect FLuc enzymatic activity (PubChem AID 411) identified that ~3% of the MLSMR library (then at ~72K) inhibited FLuc. […] Since the MLSMR had grown to ~350K compounds, and since it was expected that a significant percentage of compounds found active in the miR-21 FLuc assay would be FLuc inhibitors, the library was screened for activity against FLuc using a biochemical assay of purified FLuc and KM concentrations of FLuc substrates (D-luciferin and ATP).
NCGC Assay Protocol Summary: Reagents: 50mM Tris acetate, pH 7.5; 10mM Mg acetate; 10uM D-luciferin (Sigma #L9504); 10uM ATP; 0.01% Tween-20; 0.05% BSA; 10nM P. pyralis luciferase (Sigma #L9506) Control compounds used were two known firefly luciferase inhibitors (compounds (2) and (5) in Auld et al., 2010), and DMSO. […]
(qHTS replaces the single test concentration by a dilution series.)
Turning to `COc1cc2ccccc2cc1C(=O)Nc1ccncc1`, the Potency was 12 µM (active).

Regarding `COc1ccc(C2CC(c3ccc(C)cc3)Nc3ncnn32)cc1` (centres undefined), the Potency entry was “inactive”.

For the molecule `COc1ccc(C2/C(=C(/O)c3ccccc3)C(=O)C(=O)N2C)c(OC)c1` (centres undefined), the Potency result is “inactive”.

Take `CCCc1nnc(NC(=O)c2cccs2)s1`: the Potency is 16.9 µM (active).

`CS(=O)(=O)N(CC(=O)N1CCOCC1)c1ccc2c3c(cccc13)CC2`: the Potency result is “inactive”.

Consider `Cc1cc(NC(=O)c2ccc(F)cc2)ccc1NC(=O)c1ccco1`, for which the Potency was 16.9 µM (active).

As for `COc1cccc(C(=O)Nc2cccnc2)c1OC`, the Potency entry is “inactive”.

For the molecule `CCOc1ccc(OCc2cccc(C(=O)N(CC)CC)c2)cc1`, the Potency is 1.2 µM (active).

For the molecule `COC(=O)C1[C@H]2SC(C)(C)C(C(=O)OC)N2C(=O)N1Cc1nc2ccccc2s1` (some centres undefined), the Potency result is “inactive”.

`COc1cccc(C(=O)Nc2nnc(S(=O)(=O)N(C)c3ccccc3)s2)c1`: the Potency result is “inactive”.

Regarding `Cc1csc(NC(=O)CSc2nc(=O)cc(N)n2-c2ccc(F)cc2)n1`, the Potency entry is “inactive”.

For the molecule `N=C1C(=O)OCC1c1ccccc1NC(=O)CN1CCCCC1` (centres undefined), the Potency result was “inactive”.

With `Cc1csc2nc(COc3ccc(NC(=O)COc4ccccc4)cc3)cc(=O)n12`, the Potency entry is “inactive”.

Take `COc1cccc(/C=C2\SC(=N)N(c3ccc(F)cc3)C2=O)c1`: the Potency entry was “inactive”.

As to `CCOC(=O)c1cccc(NC(=O)c2cc(CN3CCCC3)on2)c1`, the Potency entry is “inactive”.

As to `Cc1cc(C)cc(NC(=S)NCCc2c[nH]c3ccccc23)c1`, the Potency result was “inactive”.

Turning to `FC(F)Oc1ccc(NC(=S)NCc2ccco2)cc1Cl`, the Potency entry was “inactive”.

As to `Cn1c(=O)c2c(n(Cc3ccccc3)c1=O)NC(=O)C2CC(=O)N1CCc2ccccc2C1` (centres undefined), the Potency entry was “inactive”.

`Cc1nn(-c2ccc([N+](=O)[O-])cc2)c(N)c1-c1ccccc1`: the Potency was 7.57 µM (active).

Take `COc1ccc(-c2cc3ncccc3cn2)cc1`: the Potency is 5.36 µM (active).

Consider `O=S(=O)(Nc1ccccc1N1CCOCC1)c1ccc(Cl)s1`, for which the Potency entry is “inactive”.

Turning to `CCOC(=O)c1cc2c(nc1NC(=S)Nc1ccccc1)CC(C)(CC)OC2` (centres undefined), the Potency entry was “inactive”.

Take `Cc1c(NS(=O)(=O)c2cc(C(=O)NCCc3ccc(F)cc3)cc(Cl)c2Cl)c(=O)n(-c2ccccc2)n1C`: the Potency result was “inactive”.

On to `COCCOC(=O)c1[nH]c2c(c1C)C(=O)CC(c1ccc(OC)cc1)C2` (centres undefined), for which the Potency entry is “inactive”.

For the molecule `N#Cc1ccc(CN2CCN(CC(=O)Nc3ccccc3C(=O)NC3CC3)CC2)cc1`, the Potency entry was “inactive”.

With `COc1cccc(CNC(=O)Cn2c(=O)c3cccn3c3ccc(F)cc32)c1OC`, the Potency result is “inactive”.

In the case of `CCC(=O)N1N=C(c2ccc(OC)cc2)CC1c1cn(-c2ccccc2)nc1-c1cccs1` (centres undefined), the Potency result is “inactive”.

Turning to `COc1cccc(COc2ccc(N(C)S(=O)(=O)c3ccccc3)cc2)c1`, the Potency result is “inactive”.

As for `COc1ccc(CC(=O)Nc2nc(-c3ccc(F)c(F)c3)cs2)cc1OC`, the Potency entry is “inactive”.

For `Cc1ccc(-c2nc3ccccn3c2Nc2c(C)cccc2C)o1`, the Potency result was “inactive”.

For the molecule `Cc1ccc(F)cc1NC(=O)CCSc1nc(-c2ccco2)cc(C(F)(F)F)n1`, the Potency entry was “inactive”.

With `CCCCN(CC)CCCNC(=O)Cn1ncc2c([nH]c3ccc(C)cc32)c1=O`, the Potency entry was “inactive”.

For the molecule `Fc1ccc(Nc2nc(SCc3ccccc3Cl)nc3ccccc23)cc1`, the Potency entry was “inactive”.

For `Cn1c(=O)n(C)c2cc(C(=O)Nc3ccc(Br)cc3)ccc21`, the Potency was 15.1 µM (active).

As to `CCO[C@H]1OC(C(=O)Nc2ccccc2)=C[C@@H](C2CC2)[C@@H]1CCCO`, the Potency entry was “inactive”.

Regarding `O=C(Nc1ccc(-c2nnc(-c3ccccc3)o2)cc1)C1CCCO1` (centres undefined), the Potency was 3.38 µM (active).

As to `CCc1cc2c(=O)c(-c3ccon3)c(N)oc2cc1OC`, the Potency is 2.39 µM (active).

As to `O=C(Cn1c(=O)n(Cc2ccccc2)c(=O)c2sc3ccccc3c21)Nc1ccccc1F`, the Potency entry is “inactive”.

Turning to `O=C(CCNC(=O)c1ccc(Br)cc1)NCCCc1ccccc1`, the Potency entry was “inactive”.

Turning to `COc1ccc(C(=O)Nc2ccc3c(c2)OCO3)cc1OC`, the Potency was 10.7 µM (active).

Regarding `c1ccc(-n2ncc3c2ncn2c(C4CCCCC4)nnc32)cc1`, the Potency entry was “inactive”.

In the case of `COc1ccc(Cc2nc3ccc(C(=O)NCc4ccc(OC)cc4OC)cc3o2)cc1`, the Potency result was “inactive”.

Consider `CCn1c(SCC(=O)N/N=C/c2ccccc2OCC(=O)O)nnc1-c1ccc(C(C)(C)C)cc1`, for which the Potency is 26.9 µM (active).

Regarding `CCOC(=O)c1cccc(NS(=O)(=O)c2cn(C)c(C)n2)c1`, the Potency entry is “inactive”.

`Cc1nc(CN(C)C(=O)CC2C(=O)NCCN2Cc2ccc(F)cc2)cs1` (centres undefined): the Potency entry was “inactive”.

Consider `COc1ccc(C(=O)/C=C/Nc2ccccn2)cc1`, for which the Potency is 0.107 µM (active).

Regarding `COC(=O)c1sc(NC(=O)c2csc3c2CCCC3)nc1C`, the Potency is 2.39 µM (active).

`Cc1occc1C(=O)Nc1nnc(-c2ccncc2)s1`: the activity change, negative = inhibition is -0.684% [at 2.3 µM] (inactive).

As for `Cc1noc(C)c1C(=O)Nc1ccccn1`, the Potency result was “inactive”.

In the case of `Cc1ccc(C(=O)Nc2nnc(-c3ccncc3)s2)o1`, the activity change, negative = inhibition was -0.508% [at 2.3 µM] (inactive).

Consider `CCCc1c(C(=O)O)cnn1-c1ccc(Cl)cc1`, for which the Potency result is “inactive”.

Turning to `Cc1cccc(-n2c(Cc3cc(=O)[nH]c(=O)[nH]3)nnc2SC(C)C)c1`, the Potency result is “inactive”.

As for `COc1cccc(/C=C/c2ccc3ccccc3n2)c1OC(C)=O`, the Potency was 5.36 µM (active).

`CC1=CC2=NC(=O)/C(=C/c3coc4ccccc4c3=O)C(=N)N2O1`: the Potency entry is “inactive”.

As for `O=C(CN1CCN(C(=O)C2CCCO2)CC1)Nc1c(Cl)cccc1Cl` (centres undefined), the Potency result was “inactive”.

In the case of `O=C(Cn1c(-c2cccs2)cc2ccccc21)NCCc1ccc(Cl)cc1`, the Potency result was “inactive”.

Turning to `O=S(=O)(c1ccc(Sc2nnc3ccccn23)nc1)N1CCOCC1`, the Potency result was “inactive”.

On to `O=C(c1cc(COc2ccc(F)cc2F)on1)N1CCOCC1`, for which the Potency was 16.9 µM (active).

`O=C(N/N=C/c1cccnc1)c1ccc(NC(=O)c2ccc(F)cc2)cc1`: the Potency result is “inactive”.

`Cc1ccc(NC(=O)COc2ccc(/C=C3/NC(=O)NC3=O)cc2)cc1`: the Potency entry was “inactive”.

For `COc1ccc(NC(=O)CCC(=O)Nc2nnc(C3CCCCC3)s2)cc1`, the Potency result is “inactive”.

Consider `COc1ccc(NC(=O)CN2C(=O)CSC2=O)cc1`, for which the Potency entry is “inactive”.

Regarding `Cc1nn(-c2ccc(F)cc2)c(-n2cccc2)c1C(=O)N1CCN(c2ccccc2)CC1`, the Potency result was “inactive”.

Take `Cc1cccc(N(C(=O)Cc2cccs2)C(C(=O)NC2CCCC2)c2ccsc2)c1` (centres undefined): the Potency result is “inactive”.
